Inconclusive results are not listed. Entries that show only a call come without a potency. Unmarked numbers belong to inactive results. Activity calls are given as the source filed them. The call rests on the fitted dose curve; in most records, active means well fitted inhibition curve with a large enough effect; inconclusive means small, poorly fitted or top-dose-only effect; inactive means flat fitted curve, though single readings scatter.
Experiments:
[1] = tested on: HaCat; test: Cytotoxic Profiling of Annotated Libraries Using Quantitative High-Throughput Screening (AID 1296008); details: Five cell lines viability, CellTiter-Glo ATP luminescence, 48-72 h; max response: hits give low values
In short: (§1)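 Cells exposed to compounds for 48 or 72 hr at 37 degrees Celsius. Viability read as ATP-coupled luminescence with CellTiter-Glo after 10 min at room temperature.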

[2] = tested on: KB-3-1; test: as above; details: Five cell lines viability, CellTiter-Glo ATP luminescence, 48-72 h; max response: hits give low values
In short: as §1

[3] = tested on: MCC-13; test: qHTS assay to identify novel small-molecules to repurpose for Merkel cell carcinoma treatment (AID 1296009); details: MCC and control cell lines, CellTiter-Glo viability, 72 h; series mostly up to 46 µM
In short: (§2)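 Cells were treated for 72 hr at 37 degree celsius with compounds in 8- or 11-point dose response. Viability was read by CellTiter-Glo luminescence, normalized to no-cell (cytotoxicity) and DMSO controls.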

[4] = tested on: MKL-1; test: as above; details: MCC and control cell lines, CellTiter-Glo viability, 72 h; series mostly up to 46 µM
In short: as §2

[5] = tested on: MKL-2; test: as above; details: MCC and control cell lines, CellTiter-Glo viability, 72 h; series mostly up to 46 µM
In short: as §2

[6] = tested on: UISO; test: as above; details: MCC and control cell lines, CellTiter-Glo viability, 72 h; series mostly up to 46 µM
In short: as §2

[7] = tested on: NIH3T3; test: Cytotoxic Profiling of Annotated Libraries Using Quantitative High-Throughput Screening (AID 1296008); details: Five cell lines viability, CellTiter-Glo ATP luminescence, 48-72 h; max response: hits give low values
In short: as §1

[8] = tested on: MCC-26; test: qHTS assay to identify novel small-molecules to repurpose for Merkel cell carcinoma treatment (AID 1296009); details: MCC and control cell lines, CellTiter-Glo viability, 72 h; series mostly up to 46 µM
In short: as §2

[9] = tested on: CRL-7250; test: as above; details: MCC and control cell lines, CellTiter-Glo viability, 72 h; at 44.8 µM (top of the series) unless noted
In short: as §2

[10] = tested on: HEK293; test: Cytotoxic Profiling of Annotated Libraries Using Quantitative High-Throughput Screening (AID 1296008); details: Five cell lines viability, CellTiter-Glo ATP luminescence, 48-72 h; max response: hits give low values
In short: as §1

[11] = tested on: HACAT; test: qHTS assay to identify novel small-molecules to repurpose for Merkel cell carcinoma treatment (AID 1296009); details: MCC and control cell lines, CellTiter-Glo viability, 72 h; at 44.8 µM (top of the series) unless noted
In short: as §2
Further: nearly all actives have a fitted effect of over 60% in size.
Potency means the concentration at half of the fitted maximal effect.

In the case of `CCCN(CCC)c1c([N+](=O)[O-])cc(S(N)(=O)=O)cc1[N+](=O)[O-]`, the Potency [1] is reported as 68.6 µM (active), the max response [2] is reported as -9.77% and the Potency [3] is reported as 24.3 µM (active). The Potency [4] was 24.3 µM (active), the Potency [5] was 21.7 µM (active) and the Potency [6] was 21.7 µM (active).

With `O=S(=O)(c1ccc(Cl)cc1)c1ccc(Cl)cc1` the max response [2] was -10.2%, the max response [7] was -7.95% and the Potency [3] was “inactive”. For the same compound, the Potency [8] was “inactive”, the Potency [4] was “inactive” and the Potency [6] was “inactive”.

`O=C(O)CCC1CCC(c2cc(F)ccc2F)(S(=O)(=O)c2ccc(Cl)cc2)CC1` (stereo unspecified) was tested, and the outcome [9] was “inactive”.

With `CC(C[N+](C)(C)C)OC(N)=O` (stereo unspecified) the outcome [9] was “inactive”.

With `N#C[C@H](O[C@@H]1O[C@H](CO[C@@H]2O[C@H](CO)[C@H](O)[C@H](O)[C@H]2O)[C@H](O)[C@H](O)[C@H]1O)c1ccccc1` the Potency [10] was 23.5 µM (active) and the Potency [8] was “inactive”.

With `C=CCC1=C(C)C(OC(=O)C2C(C=C(C)C)C2(C)C)CC1=O` (stereo unspecified) the outcome [1] was “inactive”, the max response [2] was -7.18% and the outcome [11] was “inactive [at 92 µM]”. The Potency [3] was “inactive” and the Potency [8] was “inactive”.

In the case of `C[C@]12COC(=O)C[C@@H]1CC[C@@H]1[C@H]2CC[C@@]2(C)[C@H]1CC[C@]2(C)O`, the outcome [1] is reported as “inactive”, the max response [2] is reported as 0.496% and the max response [7] is reported as -1.39%. The outcome [11] was “inactive”, the Potency [3] was “inactive” and the Potency [8] was “inactive”. The Potency [4] was “inactive”, the Potency [5] was “inactive” and the Potency [6] was “inactive”.

`Cc1cccc(C)c1NC(=O)c1ccccc1C(=O)O` was tested, and the outcome [9] was “inactive”.

In the case of `ClC1=C(Cl)[C@]2(Cl)[C@@H]3[C@@H]4C[C@@H]([C@H]5O[C@@H]45)[C@@H]3[C@@]1(Cl)C2(Cl)Cl`, the max response [2] is reported as 13.3%, the Potency [3] is reported as “inactive” and the Potency [8] is reported as “inactive”. The Potency [4] was “inactive” and the Potency [5] was “inactive”.

In the case of `O=C1CCCC2=C1C(c1[nH]ncc1Cl)N=C(Nc1nc3ccccc3o1)N2` (stereo unspecified), the outcome [9] is reported as “inactive”.

In the case of `Clc1ccccc1CN1CCc2sccc2C1`, the outcome [9] is reported as “inactive”.

Work on `CC(=CCCC1=CCC(C2=CC(=O)OC2O)OC1O)CCC1=C(C)CCCC1(C)C` (stereo unspecified) yielded a max response [1] of -18.3%, a max response [2] of -6.74% and a max response [7] of -0.889%. For the same compound, the Potency [3] was “inactive”, the Potency [8] was “inactive” and the Potency [4] was “inactive”. The Potency [5] was “inactive” and the Potency [6] was “inactive”.

With `Cn1c(NCCN(CCO)CCCc2ccc([N+](=O)[O-])cc2)cc(=O)n(C)c1=O` the outcome [9] was “inactive”.

`CC(C)[C@H]1C(=O)N[C@H](CO)Cc2c[nH]c3cccc(c23)N1C` showed a max response [1] of -1.9%, a max response [2] of 9.88% and a max response [7] of -1.36%. For the same compound, the Potency [3] was “inactive”, the Potency [8] was “inactive” and the Potency [4] was “inactive”. The Potency [5] was “inactive”.

`CC(C)(C)COc1ccc(-n2cc(C(=O)O)cn2)cc1C#N` was tested, and the outcome [9] was “inactive”.

`COc1c(Cl)cc2c([nH]c3cnccc32)c1NC(=O)c1cccnc1C` was tested, and the outcome [9] was “inactive”.
